Reference: publication PMC12136788
Whole data set: some 5,800 sequences, median “enrichment r” near 0.68, cut for the highest 2% near 11. For the sample, the highest values were picked, then their nearest neighbours and some sequences at random.

T1: UNK ZnF1-6 (called full-length) (human, UniProt Q9C0B0 30-357)
T1 sequence: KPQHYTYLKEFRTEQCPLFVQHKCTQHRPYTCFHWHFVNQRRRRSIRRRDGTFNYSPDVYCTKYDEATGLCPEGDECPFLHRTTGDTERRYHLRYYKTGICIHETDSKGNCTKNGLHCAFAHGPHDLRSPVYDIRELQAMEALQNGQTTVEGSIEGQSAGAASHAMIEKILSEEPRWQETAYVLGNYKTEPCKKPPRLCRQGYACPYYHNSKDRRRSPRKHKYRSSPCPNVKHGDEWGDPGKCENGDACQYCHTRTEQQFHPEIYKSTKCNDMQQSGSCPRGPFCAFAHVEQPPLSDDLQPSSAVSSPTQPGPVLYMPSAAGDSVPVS

B1: chrX:129805617:129805718:-|3pUTR|ENSG00000188706|msi1|FALSE|unique (ssRNA)
RNA: GGGAGUUCUACAGUCCGACGAUCUCUUUUCCCAUUAGAUAUAUGUAAGUAGUUGUAGUAGAGAUAAUAAUUGACAUUUCUCGUAGACUACCCAGAAACUUUUUUAAUACCUGUGCCAUUCUCAAUAAGAAUUUAUGAGAUGCCCAACAGAGGAUUGAGCAUCA
B2: chr22:43879677:43880794:-|three_prime_utr|ENSG00000100341|control|control|control (ssRNA)
RNA: GGGAGUUCUACAGUCCGACGAUCGAGAAAGGAGGACAGCCACAGAGACACAUGUCUUACUUUCAGAAUUUCCACGGGGGGACUAGGAGGGCAGCAUUGCUGGGGAGAGGGGCUCCUGUUCUGCCGUGGAGCUGCCCACGGAGCCAACAGAGGAUUGAGCAUCA
B3: chr3:115809552:115809653:-|3pUTR|ENSG00000185565|unk|total|mutant (ssRNA)
RNA: GGGAGUUCUACAGUCCGACGAUCCUCCCUCACCUCUCCUCACCUCCACCCCCUCCCCAGAGCACCCGUCAUGCCGCAAAUGCCCGGAAGUGCCAUUUUCAUUUUCUCCACUGUGCGUGUGUGCUCAAGUCUUUCGCUCUCACGCAACAGAGGAUUGAGCAUCA
B4: chr4:145760401:145760502:-|3pUTR|ENSG00000151612|unk|FALSE|unique (ssRNA)
RNA: GGGAGUUCUACAGUCCGACGAUCUCCGUACUUUUCUCUGAAAGGAAUCUUGUCUUGUUAAACCCUAAAGAGAGUGUCCUUAAUAGCAAUCAGCACUUGUAAGCUUAUAUACUGGUGCAUUUGGUUUUCUGUUGGGUGAAUGCGCAACAGAGGAUUGAGCAUCA
B5: chr20:63933867:63933968:+|3pUTR|ENSG00000101152|msi1|FALSE|unique (ssRNA)
RNA: GGGAGUUCUACAGUCCGACGAUCAUCAGAGUGGGCCCCUUGCCAGGUGGCUUUUCAGUUACAGAGUCCAGUGGACCAUUUUGUAGAACCAUGCAGCUCCCUGCGGAAGGUGGGGUAGGGUGGGAAAGAGGAGCAGGUCUGGAGCAACAGAGGAUUGAGCAUCA
B6: chr12:53210768:53210868:-|3pUTR|ENSG00000172819|msi1_unk|FALSE|overlapping (ssRNA)
RNA: GGGAGUUCUACAGUCCGACGAUCAGGGGGGAUGCUGCUUAGCUGAUCCCGCCCUGACCCAGAGGAAGCCUCUAUUUAUUUAUUAGCUUUUGUUUACACCGUGGAAUUGACCCCUUCCUCCAGGGGUCUUGGGUGGGGGAGCCCCAACAGAGGAUUGAGCAUCA
B7: chr17:49053040:49053141:+|3pUTR|ENSG00000159217|unk|FALSE|unique (ssRNA)
RNA: GGGAGUUCUACAGUCCGACGAUCCUCAGCUCCUGUGAGGGGUCUGGUUAGGAGAGAGCCAUUUUUAAGGACAGGGAGUUUUAUAGCCCUUUUCUACUUUCCUCCCCUCCUCCCAGUCCUUAUCAAUCUUUUUUCCUUUUUCCUCAACAGAGGAUUGAGCAUCA
B8: chr17:27756765:27757353:-|three_prime_utr|ENSG00000007171|control|control|control (ssRNA)
RNA: GGGAGUUCUACAGUCCGACGAUCCAAGUCUUAUUUCCUCAACGUUGCUCCCCAUCAAGCCCUUUACUUGACCUCCUAACAAGUAGCACCCUGGAUUGAUCGGAGCCUCCUCUCUCAAACUGGGGCCUCCCUGGUCCCUUGGAGCAACAGAGGAUUGAGCAUCA
B9: chr15:74955373:74955475:-|3pUTR|ENSG00000178718|unk|FALSE|unique (ssRNA)
RNA: GGGAGUUCUACAGUCCGACGAUCGGACAGUUUUCCUUUCUAGUUUUCUUUCCCCUGCUUCAGAGGAGCAUCUCUGAGGGUUCUAGCUCUUUUAACACCCCUUUUCCCCCUGCUGGCCCAGAGGGAGACCCAGGACUGAACUCUCAACAGAGGAUUGAGCAUCA
B10: chr4:48579112:48579224:-|CDS|ENSG00000075539|unk|FALSE|bound_elsewhere (ssRNA)
RNA: GGGAGUUCUACAGUCCGACGAUCCUCUAUUGCCCUAGCUCGAUAGAUUUACAAACUUUAGCAGAAUGGAACUCUUCUCCUAUUAGCCACCAGUUUGAUGUGAUUAGUCCAUCACAUAUAUGGAUAUUUGCACAUGUGACCCAACAACAGAGGAUUGAGCAUCA
B11: chr12:56205560:56205676:-|3pUTR|ENSG00000181852|unk|FALSE|unique (ssRNA)
RNA: GGGAGUUCUACAGUCCGACGAUCCUCUUGUGGCACAGGCCAUAAUUGUUCCAUAGACCCCUCUCUAGCCCUGUGACUGUAGUUAGUUACUUUGAUAAUUUUCUUUGGCCAUUGUUUGUUUAUAUUUCACAAACUCCACCUACUCAACAGAGGAUUGAGCAUCA
B12: chr19:12699869:12699961:-|3pUTR|ENSG00000105576|msi1_unk|FALSE|overlapping (ssRNA)
RNA: GGGAGUUCUACAGUCCGACGAUCGAGGGUGGGGGUGUAGUUACUUCCCAGUUGGCCAGAAAACUGGGCCUUGCAGACCCCCUUAGCAUUUUUUCCCUUUUUUUCCUUCCCUGCUUUCUACUUCUUUGGGGAGCCCCUUGUGUUCAACAGAGGAUUGAGCAUCA
B13: chr11:2944997:2945113:-|3pUTR|ENSG00000205531|unk|FALSE|unique (ssRNA)
RNA: GGGAGUUCUACAGUCCGACGAUCCUGUGUAGAGUAGGGCCCUGUUCUCCUUAGGAUGUUGCUUCUUGAUUUUUUUUUUUUUUUAGGGGUGGGUCAGGGUUGUGACACACCAGCCCAGGUGAGAGCUGCUGCGGGUCACCUCAUCAACAGAGGAUUGAGCAUCA
B14: chr17:50110931:50111032:+|3pUTR|ENSG00000005882|unk|FALSE|unique (ssRNA)
RNA: GGGAGUUCUACAGUCCGACGAUCUGUGCCCAGACAUGUGUGCUCAGGGUGGCUUUCUCCCUAGGACCUUCUGUGUAUAUAGUUAGUUUUAUAACCCUGAAUGCCCCCACCCUUCCCCUAAGCACACAGGGGUUAAAGCUGUGUCAACAGAGGAUUGAGCAUCA
B15: chr1:160214333:160214525:+|3pUTR|ENSG00000162734|msi1|FALSE|unique (ssRNA)
RNA: GGGAGUUCUACAGUCCGACGAUCCUACAGUGUUUUCCUUUGCACCGAUCCCCACCCCAAUUCAAUCCCGGAAGGGACUUACUUAGGAAACCCUUCUUUACUAGAUAUCCUGGCCCCCUGGGCUUGUGAACACCUCCUAGCCACCAACAGAGGAUUGAGCAUCA
B16: chr19:3536616:3536717:+|3pUTR|ENSG00000105325|msi1|total|mutant (ssRNA)
RNA: GGGAGUUCUACAGUCCGACGAUCACCGCCGCAGGGCCAGGCGGACGGCGUGAGGUUUGUGUUGGGGCUGGUUCUGCCCAUGCCCGGGGGUGGGGGAGCUCCCAGGACAGACCAGCCUUGUUUCUCAUGUAAUGCAGUGACGCUCAACAGAGGAUUGAGCAUCA

Target: T1, UNK ZnF1-6 (called full-length)
Experiment: nsRBNS (natural sequence RNA bind-n-seq); RBNS binding buffer (assumed for nsRBNS): 25 mM Tris pH 7.5, 150 mM KCl, 3 mM MgCl2, 0.01% Triton X-100, 500 ug/ml BSA, 20 U/ml SUPERase-In, 4 C; UNK is unkempt and MSI1 is Musashi-1; names of the RNAs are library labels; protein concentration not given here; high values mean tight binding

Q: For B1, which binding signal is on record?
A: 101 enrichment R

Q: For B2, which binding signal is on record?
A: 1.05 enrichment R

Q: With B3 as the binder, how does the binding signal read?
A: 1.88 enrichment R

Q: How did the binding signal turn out when B4 was run?
A: 0.364 enrichment R

Q: B5 was tested. Which binding signal did it give?
A: 1.29 enrichment R

Q: For B6, which binding signal is on record?
A: 2.83 enrichment R

Q: How did the binding signal turn out when B7 was run?
A: 3.9 enrichment R

Q: B8 was tested. Which binding signal did it give?
A: 0.605 enrichment R

Q: How did the binding signal turn out when B9 was run?
A: 10.8 enrichment R

Q: Which binding signal does the source give for B10 here?
A: 1.85 enrichment R

Q: For B11, which binding signal is on record?
A: 33.5 enrichment R

Q: With B12 as the binder, how does the binding signal read?
A: 15.5 enrichment R

Q: How did the binding signal turn out when B13 was run?
A: 22 enrichment R

Q: How did the binding signal turn out when B14 was run?
A: 6.79 enrichment R

Q: Which binding signal does the source give for B15 here?
A: 2.33 enrichment R

Q: Which binding signal does the source give for B16 here?
A: 0.79 enrichment R
